The subject of this assay is Plasmodium falciparum Sir2 (PF13_0152, Sir2A). The assay is described as follows: Plasmodium falciparum Sir2A binding compounds – biochemical, small-molecule microarray, 635 nm fluorescence, primary screen (AID 1098).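 Note: score merges spot fluorescence intensity with its signal-to-noise ratio.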 Conditions: fluorescence 635 nm, higher = more signal.
In turn, `COCCOC(=O)N1C(=O)[C@@]2(c3cc(C#CCCO)ccc31)[C@H](C(=O)N1CCCCCCC1)[C@H]1C(=O)O[C@H](c3ccccc3)[C@H](c3ccccc3)N1[C@@H]2c1ccc(OCCO)cc1` returned a composite z-score of 1.4.

`C=CC[C@@]12N=C(c3ccc(OCCCO)cc3)O[C@@H]1c1ccccc1N(C)C2=O` had a composite z-score of 1.13.

Consider `O=C1C2C=CC(C(O)Cc3ccccc3)N(n3cnnc3)C2C(=O)N1Cc1ccccc1` (stereo not given), for which the composite z-score was 0.386.

`CCN(CC)c1ccc(N2CC=CC34O[C@@H]5C=CCCOC(=O)C5[C@H]3C(=O)N(CCCCCCO)[C@@H]4C2=O)cc1` (stereo not given in full): the composite z-score is 1.93.

The compound `O=C1c2ccccc2[C@](Cc2ccccc2I)(C(=O)NCCN2CCOCC2)[C@H](c2ccc(CO)cc2)N1C1CCCCC1` displayed a composite z-score of 0.979.

In turn, `[N-]=[N+]=Nc1ccccc1[C@@H]1OC(c2ccc(OCCCO)cc2)=N[C@]1(CCS(=O)(=O)c1ccccc1)C(N)=O` displayed a composite z-score of 1.37.

The compound `CN(C)C(=O)[C@@]1(CCS(=O)(=O)c2ccccc2)COC(c2ccc(OCCCO)cc2)=N1` returned a composite z-score of 0.656.

In turn, `CC(C)C[C@@H]1NC(=O)[C@@H]2C[C@H](C(=O)O)[C@H](c3cccc(OCCO)c3)N2C1=O` returned a composite z-score of 0.881.

Consider `CCOC(=O)C[C@H]1[C@H](OC(=O)c2ccc(-c3ccccc3)cc2)[C@@H](NC(=O)Cc2ccc(OC)cc2)c2cc(OCCCO)ccc2N1C(=O)c1ccccc1`, for which the composite z-score was -0.168.

In the case of `C=C(CCCC)/C(=C/C[C@H](OC(C)=O)c1ccccc1OCCO)c1cc(C(=O)OC)ccc1OC`, the composite z-score turned out to be 1.3.

`C=CCC(OC(C)=O)[C@@H]1[C@@H](N(Cc2ccc(-c3ccccc3)cc2)C(=O)c2cccc3ccccc23)c2cc(OCCCO)ccc2N1C(=O)c1ccc(-c2ccccc2)cc1` (stereo not given in full): the composite z-score was -0.333.

`Cc1ccc(S[C@]2(C(=O)NCCCN(C)C)CC(=O)N(Cc3cc(C(F)(F)F)cc(C(F)(F)F)c3)[C@@H]2c2ccc(CO)cc2I)cc1` returned a composite z-score of -0.0355.

`CCC[C@@H]1C[C@@]1(CCC)[C@@H](NC(=O)c1ccccc1)c1cccc(Cl)c1` registered a composite z-score of -0.12.

In turn, `COc1ccccc1CN1C(=O)c2ccccc2[C@@]2(Cc3ccccc3N(CC(C)C)C2=O)[C@@H]1c1ccc(CO)cc1` gave a composite z-score of -0.327.

`Cc1ccc(N2C(=O)c3ccccc3[C@@H](C(=O)NC3CC3)[C@@H]2c2ccc(CO)cc2)nc1` yielded a composite z-score of 1.24.

Compound `C=C[C@H](CO[Si](CC)(CC)CC)N(Cc1ccc(OC(C)=O)c(OC)c1)S(=O)(=O)c1ccc(Br)cc1` came in with a composite z-score of 0.609.

For the compound `O=C1NC(=O)C2C1C=CC(C(O)c1cc(C(F)(F)F)cc(C(F)(F)F)c1)N2Nc1ccccn1` (stereo not given), the composite z-score came to 1.57.

The compound `C[N+](C)(C)CCCC[C@@H]1NC(=O)[C@H]2C[C@@H](C(=O)NCCCCCCNC(=O)CS)[C@@H](c3cccc(OCCO)c3)N2C1=O` gave a composite z-score of 0.726.

In turn, `CC(C)NC(=O)[C@@H]1c2ccccc2C(=O)N(C2Cc3ccccc3C2)[C@H]1c1ccc(CO)cc1` yielded a composite z-score of 0.959.

The compound `C=C(CC1([C@@H](NP(=O)(c2ccccc2)c2ccccc2)[C@H]2C[C@@H]2CCCC)CC1)c1ccccc1` registered a composite z-score of 0.339.

Compound `CCOC(=O)C[C@H]1[C@H](OC(=O)c2ccc(C(=O)c3ccccc3)cc2)[C@@H](NC(=O)c2ccc3ccccc3n2)c2cc(OCCCO)ccc2N1C(=O)c1ccccc1` returned a composite z-score of 0.772.

In turn, `O=C1C[C@@](C(=O)NCCN2CCOCC2)(c2ccc([N+](=O)[O-])cc2)[C@@H](c2ccc(CO)cc2)N1CC12CC3CC(CC(C3)C1)C2` displayed a composite z-score of 0.866.

`CC(C)=CCN[C@H](CO)c1ccccc1`: the composite z-score stood at 0.38.

Consider `COC(=O)[C@@]1(Cc2ccc(OC)cc2)[C@H]2c3cc(C(=O)N(C)C)n(C)c3C[C@H]2CN1C(=O)c1ccccc1`, for which the composite z-score is 0.843.

Take `CN1C(=O)C2C=CC(C(O)c3ccc([N+](=O)[O-])cc3)N(N3CCCCC3)C2C1=O` (stereo not given): the composite z-score turned out to be 1.41.

With `CC(=O)n1cc(C(O)C2C=CC3C(=O)N(c4ccccc4)C(=O)C3N2Nc2ccc([N+](=O)[O-])cc2)c2ccccc21` (stereo not given), the composite z-score worked out at 0.894.

`O=C(c1ccccc1)N1Cc2ccccc2C[C@@]2(COC(c3ccc(OCCCO)cc3)=N2)C1=O` gave a composite z-score of 1.5.

`O=C(c1ccccc1)N1C(=O)[C@]2(COC(c3ccc(OCCCO)cc3)=N2)Cc2ccccc21` returned a composite z-score of 1.7.

Compound `CCCC[C@@H]1C[C@H]1[C@@H](NC(=O)c1ccccc1)c1ccc(C(=O)OC)cc1` had a composite z-score of 0.798.

In the case of `COc1cc2c(cc1O)C(C1CC1)N(Cc1sc3ccccc3c1Cl)CC2` (stereo not given), the composite z-score was 1.25.

The compound `O=C1N(Cc2ccccc2)c2ccccc2[C@@H]2OC(c3ccc(OCCCO)cc3)=N[C@]12CCS(=O)(=O)c1ccccc1` registered a composite z-score of 0.833.

As to `CO[C@H]1O[C@H](CO)[C@@H](OC(=O)Nc2cccc(F)c2)[C@H](OC(=O)Nc2ccccc2)[C@@H]1OC(=O)Nc1ccccc1`, the composite z-score was found to be 0.931.

In the case of `COc1ccc(CCNC(=O)[C@@]2(Sc3ccc(C)cc3)CC(=O)N(C(C)C)[C@@H]2c2ccc(CO)cc2I)cc1`, the composite z-score was found to be 0.699.

`Cc1ccc(S[C@]2(C(=O)NCCCN(C)C)CC(=O)N(Cc3cc(C(F)(F)F)cc(C(F)(F)F)c3)[C@@H]2c2ccc(CO)cc2)cc1` registered a composite z-score of -1.

Compound `CC(C)NC(=O)[C@@]1(c2ccc([N+](=O)[O-])cc2)CC(=O)N(C2CCCCC2)[C@@H]1c1ccc(CO)cc1I` displayed a composite z-score of 1.04.
